Only some compounds are listed: those with a hit (about 3.5% of all), similar ones and a draw of the others.
BoNT-F LC inh: BoNT F light chain protease inhibition; Multiplex microsphere protease cleavage assay, flow cytometry; inhibition, % at 10 µM; AID 588497; hit rate 0.22% among 360,000; in the data active means inhibition above about 35%, passing the limit was not always enough; inconclusive means no clear call, values can overlap the other calls; further: plate controls were buffer without enzyme for full effect and enzyme alone for no effect
Autofluor counter: compound fluorescence in toxin protease inhibitor counterscreen | compound autofluorescence counterscreen, microsphere flow cytometry; stronger effect = higher value | fluorescence intensity (test concentration not listed) | hit rate 3.1% among 360,000 | AID 624483; in the data active means fluorescence intensity above about 16000; inconclusive means no clear call, values can overlap the other calls
Anthrax LF inh2: blocks Bacillus anthracis lethal factor protease; P15917; multiplex microsphere protease cleavage assay, LF; inhibition, % at 10 µM; hit rate 0.12% among 360,000; AID 588501; further: plate controls were buffer without enzyme for full effect and enzyme alone for no effect
BoNT A protease: inhibitors of Botulinum neurotoxin A light chain protease. multiplex microsphere protease substrate cleavage, flow cytometry. inhibition, % at 10 µM. hit rate 0.17% among 360,000. AID 588499; further: plate controls were buffer without enzyme for full effect and enzyme alone for no effect
The depositor's hits bear a star; ? = inconclusive. Unless noted, no stated cut-off is given here; in the data, active means inhibition above about 30%; inconclusive means no clear call, values can overlap the other calls; inactive means below that.

SMILES | BoNT-F LC inh | Autofluor counter | Anthrax LF inh2 | BoNT A protease
Cn1nc(C(C)(C)C)cc1C(=O)Nc1nc2c(s1)C(=O)CC(C)(C)C2 | 1.7 | 22625* | 0.7 | -0.4
COc1ccc(-n2nnc3c(=O)n(Cc4cc(C)ccc4C)cnc32)cc1 | 15.8 | 17509* | 3.4 | 11.3
COC(=O)c1ccccc1CON1C(=O)C(C)(C)N(OCc2ccccc2C(=O)OC)C(=O)C1(C)C | 2.4 | 16139* | -0.8 | 1.6
O=C(Nc1ccc(Cl)cc1C(=O)Nc1ccc(Br)cn1)c1ccco1 | -5.7 | 20162* | 0.0 | -1.8
Cc1cccc(C(=O)NCCN2CCCC2)c1 | -0.1 | 20070* | -2.5 | -1.0
COc1ccc2c(c1)CC1(CN2C)C(=O)NC(=O)N(CCc2ccccc2)C1=O (stereo not drawn) | -11.6 | 5237 | -5.6 | -0.8
COc1ccccc1C(=O)N(CN1CCCC1=O)c1cccc(Cl)c1 | 2.4 | 22324* | -1.8 | 0.7
CCC(C)NC(=O)Nc1ccc2c(c1)N(C)C(=O)c1ccccc1S2 (stereo not drawn) | 1.3 | 16200* | -0.9 | -0.2
Cc1cc(C)nc(N2CCC(C(=O)NCCc3ccc(F)cc3)CC2)n1 | -8.6 | 26052* | 0.1 | ?
O=C(c1cnc(-c2ccccc2)s1)c1ccc(Cl)cc1Cl | -3.2 | 22951* | -2.0 | ?
O=C(CSc1nnnn1-c1ccc2c(c1)OCCO2)N1CCN(C(=O)c2ccco2)CC1 | -2.9 | 4513 | -1.6 | -0.5
Cc1cc(C)c(C#N)c(Sc2nc(C)c([N+](=O)[O-])c(C)c2C#N)n1 | -17.1 | 4777 | -8.2 | -0.6
CCc1nnc(NC(=O)C2CCCCC2)s1 | 2.9 | 22291* | -7.2 | 1.7
Cc1onc(-c2ccccc2)c1C(=O)Nc1nc2c(s1)CCCC2 | -3.0 | 8517 | 9.0 | 0.7
CC1(c2ccccc2)NC(=O)N(CC(=O)N2CCOCC2)C1=O (stereo not drawn) | 2.5 | 11302 | -1.3 | -0.4
O=C(CCC(=O)Nc1ccccc1)NNC(=O)c1cccs1 | 4.3 | 21744* | -5.2 | 2.8
CCOC(=O)c1c(C)c(C(=O)NCCN2CCOCC2)c(C)n1CC | -7.0 | 17127* | -3.8 | -4.9
CCN1C[C@@H]2[C@@H]3C(=O)N(C)C(=O)[C@@H]3[C@](Cc3ccccc3)(C(=O)OC)N2C1=NC1CCCCC1 | 4.9 | 3267 | 0.0 | 0.1
O=C(Nc1ccc(Cl)cc1)OCCn1nnnc1C(c1ccccc1Cl)N1CCOCC1 (stereo not drawn) | -11.7 | 4157 | -0.9 | -0.4
CCN(CC)C(=O)C1=C(C)N(Cc2ccc(C(C)(C)C)cc2)C(=O)C(CC(=O)NCc2ccco2)C1 (stereo not drawn) | -2.4 | 3518 | -2.4 | 0.1
O=C(Nc1cccc(Cl)c1N1CCCC1)c1ccc(Br)o1 | -6.1 | 21468* | -3.4 | -1.7
CCN(CC)c1ccc(C=Nc2ccc(C#N)cc2)c(O)c1 | -10.4 | 2553 | 0.5 | 0.9
COc1ccc(C2C(C#N)=C(N)Oc3cc(O)ccc32)cc1Cl (stereo not drawn) | 35.3* | 4572 | 2.7 | 0.5
CCOC(CCn1c(SCC(=O)Nc2cc(C)on2)nc2ccccc2c1=O)OCC | -2.6 | 2129 | -1.0 | 0.0
CC1CCCCN1CCNS(=O)(=O)c1ccc2c(c1)oc(=O)n2C (stereo not drawn) | -6.1 | 22199* | -2.9 | ?
SMILES | BoNT-F LC inh | Autofluor counter | Anthrax LF inh2 | BoNT A protease
C=CCN(C(=O)Nc1ccc(F)cc1)C1CC(=O)N(c2ccc(OC)cc2)C1=O (stereo not drawn) | 3.3 | 21431* | -6.4 | 3.9
CSc1ncnc2c1ncn2CCCNCc1ccc2c(c1)OCO2 | -3.3 | 3805 | -5.6 | -0.3
O=C(Nc1ccsc1C(=O)N1CCCCCC1)c1ccccc1 | -1.9 | 16715* | 0.5 | -0.6
CCOc1cc2c3c(c1)C1(OCCO1)C(=O)N3C(C)(C)CC2C (stereo not drawn) | -10.4 | 2968 | 1.3 | -0.7
COc1cc(/C=C2/SC(=S)N(CC(=O)NNC(=O)c3ccc(F)cc3)C2=O)cc(OC)c1OC | 1.3 | 3498 | -1.8 | -0.7
O=[N+]([O-])c1ccc(NC(=S)N2CCc3ccccc3C2)cc1 | 2.4 | 2082 | 0.0 | 0.4
COc1ccc(OC)c(S(=O)(=O)Nc2ccc(F)cc2)c1 | -2.0 | 5392 | -7.8 | -0.2
CN=C1SC(CC(=O)Nc2ccc(N3CCOCC3)cc2)C(=O)N1C (stereo not drawn) | -8.0 | 25216* | -1.1 | ?
CC(=O)Nc1ccc(NC(=O)C2C3C=CC(C3)C2C(=O)O)cc1 (stereo not drawn) | -8.7 | 3975 | 0.5 | 3.4
COc1ccccc1C(=O)Nn1c(C2CCC2)nc2ccccc2c1=O | -0.2 | 23194* | -0.3 | ?
Cc1cc(C)cc(NC(=S)N=Nc2c(O)n(C)c3ccc(S(=O)(=O)N4CCOCC4)cc23)c1 | 3.5 | 1933 | 15.2 | 36.8*
COc1ccccc1NS(=O)(=O)c1cc(C(=O)NCc2ccco2)ccc1C | 16.2 | 17992* | 1.9 | 9.1
COc1ccc(S(=O)(=O)NC2CCCC2)cc1C(N)=O | 6.6 | ? | 0.4 | 2.3
COc1ccc2c(c1)NC(=O)CC(c1ccccc1)=N2 | -1.5 | 23168* | -5.2 | -0.8
O=C(NCCCN1CCOCC1)c1ccc(NC(=O)C2COc3ccccc3O2)cc1 (stereo not drawn) | -5.7 | 2416 | 1.3 | 0.0
CCN(CC)CCNc1ccnc2cc(Cl)ccc12 | -0.2 | 20811* | -0.5 | -0.5
O=C(Cn1cc(C(F)(F)F)cc(Cl)c1=O)NCc1ccccc1 | -2.4 | 5832 | 0.2 | -0.1
CCOC(=O)c1[nH]c2ccc(C)cc2c1N | -3.1 | 22785* | 1.3 | -0.3
CCOCCCNC(=O)c1c[nH]c2ccc(C)cc2c1=O | -0.7 | 22538* | -0.2 | -1.0
O=C(CCc1ccco1)CCc1ccco1 | 10.6 | 3898 | -0.2 | 0.3
O=C(/C=C/c1ccc(Cl)cc1)NCCc1ccccc1 | 5.8 | 2512 | 0.0 | 0.3
CCC(C)[C@H](N)c1cn([C@@H](CCCCN)C(=O)N2CCNCC2)nn1 (stereo partly drawn) | -0.1 | 3878 | 2.1 | 0.1
CC(C)CN1C(=O)c2ccc(NC(=O)c3ccco3)cc2C1=O | 1.6 | 4241 | -6.5 | -1.9
CC(=O)Nc1ccc(C=C(C(C)=O)C(C)=O)cc1 | ? | 3775 | -11.3 | ?
CCOc1cc(C)nc(NCCc2ccc(OC)c(OC)c2)n1 | -8.5 | 10760 | -1.5 | -0.1
CC(C(=O)Nc1ccccc1Br)N1c2cccc3cccc(c23)S1(=O)=O (stereo not drawn) | 4.1 | 4038 | -0.2 | 1.1
COc1ccc(-n2c(O)c(C(C)=NCCCn3ccnc3)c(=O)[nH]c2=O)cc1 | -5.9 | 17270* | 0.9 | -2.4
O=C(/C=C/c1ccc(Br)cc1)NC1CCCCCC1 | -0.2 | 21525* | 1.4 | -1.7
COc1ccc(C)cc1NC(=S)NNC(=O)c1c(Br)cnn1C | -4.1 | 4228 | 1.9 | -1.1
CCOC(=O)C1=C(c2ccccc2)NC(SCC(N)=O)=C(C#N)C1c1cccnc1 (stereo not drawn) | 3.6 | 19434* | -1.7 | 2.7
